Structures can show the parent of a compound that is named as a salt.
What follows are compounds tested on Saccharomyces cerevisiae BY4741 SeMeCo community (assay: z-score of subpopulation abundance vs DMSO median, subpopulation auxotrophic for HLM; higher = larger share of this subpopulation than in DMSO controls). Conditions: 10 µM; 24 h; SM minimal medium; subpopulation (auxotrophy): HLM.
Summary of the method: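 Subpopulation abundance was reported as a z-score against the median of vehicle wells. The Saccharomyces cerevisiae BY4741 community, carrying four plasmids that each restored one auxotrophy and encoded a distinct fluorescent protein, was grown 24 h in minimal SM medium in 384-well plates holding library drugs at 10 µM final. Cells were paraformaldehyde-fixed and imaged by automated confocal microscopy, with single-auxotroph fluorescent strains used for thresholds and autofluorescence correction.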

SMILES	z-score of subpopulation abundance
CN[C@@H]1[C@H](O[C@H]2[C@H](O[C@H]3[C@H](O)[C@@H](O)[C@H](NC(=N)N)[C@@H](O)[C@@H]3NC(=N)N)O[C@@H](C)[C@]2(O)CO)O[C@@H](CO)[C@H](O)[C@H]1O [Dihydrostreptomycin sulfate]	0.47
C=CCc1ccc(O)c(-c2ccc(O)c(CC=C)c2)c1 [Honokiol]	-0.37
COCCCN1CCC(NC(=O)c2cc(Cl)c(N)c3c2OCC3)CC1 [Prucalopride]	0.6
COCC(=O)Nc1cc(Sc2ccccc2)ccc1N=C(NC(=O)OC)NC(=O)OC [Febantel]	0.64
Cc1ccsc1/C=C/C1=NCCCN1C [Morantel tartrate]	-0.2
CCn1cc(C(=O)O)c(=O)c2cc(F)c(N3CCNCC3)cc21 [Norfloxacin]	-0.51
CC[C@H]1OC(=O)C[C@@H](O)[C@H](C)[C@@H](O[C@@H]2O[C@H](C)[C@@H](O[C@H]3C[C@@](C)(O)[C@@H](O)[C@H](C)O3)[C@H](N(C)C)[C@H]2O)[C@@H](CC=O)C[C@@H](C)C(=O)/C=C/C(C)=C/[C@@H]1CO[C@@H]1O[C@H](C)[C@@H](O)[C@@H](OC)[C@H]1OC [Tylosin]	0.99
COC(=O)C1=C(C)NC(C)=C(C(=O)OC2CCCN(Cc3ccccc3)C2)C1c1cccc([N+](=O)[O-])c1 (centres undefined) [Benidipine HCl]	0.06
CC1=C[C@H]2C(=O)O[C@H]3C[C@@H](C/C=C(\C)C[C@@H](C)/C=C/C=C4\CO[C@H](/C1=N\O)[C@@]42O)O[C@@]1(CC[C@H](C)[C@@H](C)O1)C3.CC[C@H]1O[C@]2(CC[C@@H]1C)C[C@@H]1C[C@@H](C/C=C(\C)C[C@@H](C)/C=C/C=C3\CO[C@@H]4/C(=N\O)C(C)=C[C@@H](C(=O)O1)[C@]34O)O2 [Milbemycin Oxime]	-0.22

— the supplement of paper PMC8975748
